Source: ChEMBL document CHEMBL2218924, “A broad activity screen in support of a chemogenomic map for kinase signalling research and drug discovery” (Biochem J, 2013)

The compounds below were run against T1, Tyrosine-protein kinase receptor TYRO3 (Homo sapiens) (UniProt Q06418). Details: at 10 µM.
T1 sequence (whole entry): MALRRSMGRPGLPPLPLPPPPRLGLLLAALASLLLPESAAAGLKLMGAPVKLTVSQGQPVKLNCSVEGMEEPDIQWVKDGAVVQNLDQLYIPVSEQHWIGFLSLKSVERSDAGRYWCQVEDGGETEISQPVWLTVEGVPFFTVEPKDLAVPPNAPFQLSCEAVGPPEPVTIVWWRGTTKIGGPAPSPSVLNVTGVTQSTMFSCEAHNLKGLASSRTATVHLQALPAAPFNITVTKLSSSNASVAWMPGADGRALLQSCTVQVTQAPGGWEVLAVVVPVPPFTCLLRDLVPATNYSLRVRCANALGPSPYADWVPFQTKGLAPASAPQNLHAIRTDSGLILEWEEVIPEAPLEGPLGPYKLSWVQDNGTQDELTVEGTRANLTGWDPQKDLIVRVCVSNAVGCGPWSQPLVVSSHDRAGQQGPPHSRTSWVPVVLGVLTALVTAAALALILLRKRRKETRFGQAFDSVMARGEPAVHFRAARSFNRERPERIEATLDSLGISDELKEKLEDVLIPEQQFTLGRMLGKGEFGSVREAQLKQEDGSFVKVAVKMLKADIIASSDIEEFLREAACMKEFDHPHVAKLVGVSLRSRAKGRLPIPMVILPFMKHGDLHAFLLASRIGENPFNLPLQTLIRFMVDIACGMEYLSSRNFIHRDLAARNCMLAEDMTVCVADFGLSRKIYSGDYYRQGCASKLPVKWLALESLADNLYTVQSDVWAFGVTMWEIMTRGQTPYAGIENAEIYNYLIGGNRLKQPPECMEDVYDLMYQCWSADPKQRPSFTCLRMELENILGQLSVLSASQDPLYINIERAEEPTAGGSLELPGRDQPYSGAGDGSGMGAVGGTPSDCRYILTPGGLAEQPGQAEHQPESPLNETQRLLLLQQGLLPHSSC
`CCC(=O)Nc1ccc2ncnc(Nc3cccc(Br)c3)c2c1` was tested, and the residual activity was 93%.
In the case of `Cc1nc2cc3nc(-c4cccs4)cnc3cc2n1C`, the residual activity is reported as 79%.
`O=C1c2ccccc2-[n+]2ccc3c([nH]c4ccccc43)c21` gave a residual activity of 107%.
With `Cc1ccc(S(=O)(=O)/C=C/C#N)cc1` the residual activity was 99%.
For `CC(=O)O/N=C1\C(=C2\C(=O)Nc3cc(Br)ccc32)Nc2ccccc21`, the residual activity was 98%.
Work on `CO[C@H]1C[C@@H]2CC[C@@H](C)[C@@](O)(O2)C(=O)C(=O)N2CCCC[C@H]2C(=O)O[C@H]([C@H](C)C[C@@H]2CC[C@@H](O)[C@H](OC)C2)CC(=O)[C@H](C)/C=C(\C)[C@@H](O)[C@@H](OC)C(=O)[C@H](C)C[C@H](C)/C=C/C=C/C=C/1C` yielded a residual activity of 118%.
With `O=C1NC(=O)/C(=C/c2ccc3c(c2)OC(F)(F)O3)S1` the residual activity was 105%.
With `CCN(CC)CCCCN1c2ccccc2Oc2ccc(Cl)cc21` the residual activity was 108%.
Work on `O=C(Nc1cccc(Nc2cc(Nc3cccc(C(F)(F)F)c3)ncn2)c1)C1CC1` yielded a residual activity of 30%.
`Cc1ccc(NC2=CC(=O)c3sc(C)nc3C2=O)cc1` showed a residual activity of 101%.
`COc1ccc(CNc2nc(N(CCO)CCO)nc3c2ncn3C(C)C)cc1` gave a residual activity of 97%.
Work on `Oc1ccc(-c2nc(-c3ccc(F)cc3)c(-c3ccncc3)[nH]2)cc1` yielded a residual activity of 81%.
In the case of `CC[n+]1c(/C=C/N(C)c2ccccc2)n(-c2ccccc2)c2ccc(-c3nc4ccccc4s3)cc21`, the residual activity is reported as 72%.
In the case of `O=Nc1c(-c2c(O)[nH]c3ccccc23)[nH]c2ccccc12`, the residual activity is reported as 15%.
For `Nc1ccc2ncnc(NCCc3ccc(Oc4ccccc4)cc3)c2c1`, the residual activity was 100%.
Compound `O=c1c2ccccc2[nH]c(=S)n1CCN1CCC(=C(c2ccc(F)cc2)c2ccc(F)cc2)CC1` has a residual activity of 102%.
In the case of `CC(C)n1cnc2c(NCc3ccccc3)nc(NCCCO)nc21`, the residual activity is reported as 101%.
`O=c1cc(-c2cccc3c2Sc2ccccc2S3)oc(N2CCOCC2)c1` gave a residual activity of 103%.
`Cc1nc(-c2ccccc2)c(-c2ccncc2)o1` showed a residual activity of 121%.
Work on `CNc1cc2c(Nc3cccc(Br)c3)ncnc2cn1` yielded a residual activity of 83%.
`Nc1n[nH]c2nnc(-c3c(-c4ccccc4)nn4ccccc34)cc12` gave a residual activity of 99%.
Compound `CC(=O)c1ccc(N2CCOCC2)cc1O` has a residual activity of 106%.
`Cc1cncc2cccc(S(=O)(=O)N3CCCN(C(=O)CN)C[C@H]3C)c12` was tested, and the residual activity was 95%.
`O=C1NC(=O)/C(=C\c2ccc3nccnc3c2)S1` showed a residual activity of 92%.
For `COc1cc2ncnc(Nc3ccc(O)c(Br)c3)c2cc1OC`, the residual activity was 4%.
Work on `CCOc1cc2ncnc(Nc3cccc(Br)c3)c2cc1OCC` yielded a residual activity of 16%.
Compound `Nc1cccc(-c2cc3c(Oc4cccc(O)c4)ncnc3[nH]2)c1` has a residual activity of 0%.
`Nc1nc(Nc2ccc(S(N)(=O)=O)cc2)nn1C(=S)Nc1c(F)cccc1F` showed a residual activity of -1%.
Work on `NC(=O)c1ccc2[nH]c(-c3ccc(Oc4ccc(Cl)cc4)cc3)nc2c1` yielded a residual activity of 97%.
Work on `O=C1Nc2cc(Br)ccc2/C1=C1/Nc2ccccc2/C1=N\O` yielded a residual activity of 78%.
In the case of `Oc1ccc(Nc2nc(-c3ccc(Cl)cc3)cs2)cc1`, the residual activity is reported as 96%.
In the case of `COc1cc2ncnc(Nc3ccc(Oc4ccccc4)cc3)c2cc1OC`, the residual activity is reported as 7%.
`c1ccc(-c2n[nH]c3c2oc2ccccc23)cc1` showed a residual activity of 62%.
